The structures appear in SMILES notation. Compounds without any hit were thinned out: in the full panel of roughly 83,000, 20% have a hit.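 Single-concentration screen, 48 h exposure, 96-well plates. Endpoint: percent growth. Below 10 = active.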 Values without a mark were called inactive. The source made the active and inactive calls.

Among the test systems are HCT-15 colon; HT29 colon; SNB-75 CNS; SNB-19 CNS; U251 CNS; PC-3 prostate; SK-MEL-5 melanoma; UACC-62 melanoma; LOX IMVI melanoma; SK-MEL-28 melanoma; SK-MEL-2 melanoma; EKVX NSCLC; SN12C renal; UO-31 renal; TK-10 renal; ACHN renal; A498 renal; CCRF-CEM leukemia; MOLT-4 leukemia; CAKI-1 renal.
Holding throughout (test): NCI-60 one-dose screen, 48 h (100 = growth as untreated, 0 = no growth, -100 = all killed)
Holding throughout (conditions): 10 µM unless noted

For `COc1cc(/C=C2\C(=O)Nc3ccccc32)ccc1OCc1ccc(Cl)cc1`, the growth in the assay on HCT-15 colon is 93.9%; in the assay with HT29 colon, 109%; in the assay with SNB-75 CNS it was 104%; with SNB-19 CNS, 97.1%; in the assay with U251 CNS, 107%; in the assay with PC-3 prostate it was 94.8%. Moreover, the growth is 103% in the assay on SK-MEL-5 melanoma; 87.6% in the assay on UACC-62 melanoma; 99.8% in the assay on LOX IMVI melanoma; 92.9% with SK-MEL-28 melanoma; 105% in the assay with SK-MEL-2 melanoma; 95.3% in the assay with EKVX NSCLC. Also, the growth was 103% in the assay with SN12C renal; 81.3% with UO-31 renal; 136% in the assay with TK-10 renal; 92.7% in the assay with ACHN renal; 115% in the assay with A498 renal; 94.9% with CCRF-CEM leukemia. Besides, the growth in the assay on MOLT-4 leukemia was 93.9%.

Consider `O=C(CSc1nc2ccccc2c(=O)n1-c1ccc(Cl)cc1)N/N=C/c1ccc(N2CCCCC2)cc1`, for which the growth was 67.8% in the assay on HCT-15 colon; 60.9% in the assay with HT29 colon; 79.9% in the assay with SNB-75 CNS; 43.2% in the assay on SNB-19 CNS; 50.6% with U251 CNS; 78.6% in the assay with PC-3 prostate. Moreover, the growth was 97.9% with SK-MEL-5 melanoma; 73.5% in the assay on UACC-62 melanoma; 43.5% in the assay with LOX IMVI melanoma; 84.8% in the assay with SK-MEL-28 melanoma; 99.5% with SK-MEL-2 melanoma; 82.1% in the assay with EKVX NSCLC. Besides, the growth in the assay with SN12C renal was 62.4%; with UO-31 renal, 53%; with TK-10 renal, 103%; in the assay with ACHN renal, 17.4%; in the assay with A498 renal, 78.5%; in the assay on CCRF-CEM leukemia, 87%. Also, the growth with MOLT-4 leukemia is 92%.

Turning to `COc1cccc(N2CCN(c3ncnc4c3[nH]c3ccc(F)cc34)C[C@H]2C)c1`, the growth in the assay with HCT-15 colon is 68.4%; in the assay with HT29 colon it was 70.4%; in the assay on SNB-75 CNS it was 63.2%; in the assay on SNB-19 CNS it was 68.7%; in the assay with U251 CNS it was 67.9%; in the assay with PC-3 prostate it was 38.2%. For the same compound, the growth in the assay on SK-MEL-5 melanoma is -62.3% (active); with UACC-62 melanoma, 40.5%; in the assay with LOX IMVI melanoma it was 63.1%; with SK-MEL-28 melanoma it was 50.7%; in the assay on SK-MEL-2 melanoma, 55%; with EKVX NSCLC it was 50.9%. For the same compound, the growth was 71.5% in the assay with SN12C renal; 31.6% in the assay on UO-31 renal; 95% in the assay on TK-10 renal; 63.2% in the assay on ACHN renal; 42.9% in the assay with CAKI-1 renal; 33.3% with CCRF-CEM leukemia. In the assay on MOLT-4 leukemia, the growth was 6.42% (active).

Turning to `NC(N)=Nc1ccc(Oc2ccc(Nc3ccc(Cl)c(C(F)(F)F)c3)cc2)cc1`, the growth is 37% with HCT-15 colon; 13.7% with HT29 colon; 95.2% in the assay with SNB-75 CNS; 3% (active) in the assay with SNB-19 CNS; 3.48% (active) in the assay with U251 CNS; 32.5% with PC-3 prostate. The growth is 8.32% (active) with SK-MEL-5 melanoma; 38.2% with UACC-62 melanoma; -96% (active) in the assay with LOX IMVI melanoma; 56.6% in the assay on SK-MEL-28 melanoma; 91.6% in the assay with SK-MEL-2 melanoma; 52.4% in the assay on EKVX NSCLC. Further, the growth with SN12C renal was 31.7%; with UO-31 renal, 69.8%; with TK-10 renal, 95.6%; with ACHN renal, 73.4%; in the assay on CAKI-1 renal, 69.4%; in the assay with CCRF-CEM leukemia, 20.3%. Further, in the assay with MOLT-4 leukemia, the growth is 18.5%.

For `CCOc1ccc(C(=O)Nc2ncc(Cc3ccc(F)cc3)s2)cc1`, the growth is 14.7% in the assay with HCT-15 colon; -18.2% (active) with HT29 colon; 10.2% in the assay on SNB-75 CNS; 29.6% in the assay with SNB-19 CNS; 16% in the assay on U251 CNS; 27.4% in the assay on PC-3 prostate. Also, the growth in the assay with SK-MEL-5 melanoma is 33.4%; in the assay on UACC-62 melanoma, 33%; in the assay on LOX IMVI melanoma, 23.7%; in the assay with SK-MEL-28 melanoma, 61.9%; in the assay on SK-MEL-2 melanoma, -7.6% (active); with EKVX NSCLC, 41.3%. The growth with SN12C renal is 36%; in the assay on UO-31 renal it was 41.9%; in the assay with TK-10 renal, 57.9%; with ACHN renal, 37.6%; with CAKI-1 renal, 38%; with CCRF-CEM leukemia it was 17.3%. In addition, the growth in the assay with MOLT-4 leukemia is 18.7%.

Regarding `COc1ccc2c(c1)c(CC(=O)[Se]CC#N)c(C)n2C(=O)c1ccc(Cl)cc1`, the growth with HCT-15 colon was 7.36% (active); with HT29 colon, -8.37% (active); in the assay on SNB-75 CNS, 73%; in the assay with SNB-19 CNS it was 50.3%; in the assay with U251 CNS, 19.7%; in the assay with PC-3 prostate, 8.19% (active). In addition, the growth in the assay with SK-MEL-5 melanoma is -6.8% (active); in the assay on UACC-62 melanoma, 55.2%; in the assay on LOX IMVI melanoma, -35.8% (active); in the assay on SK-MEL-28 melanoma, 37.6%; with SK-MEL-2 melanoma, 39.3%; in the assay with EKVX NSCLC, -2.11% (active). Besides, the growth is 74% in the assay with SN12C renal; -3.23% (active) in the assay on UO-31 renal; -5.49% (active) in the assay on TK-10 renal; 12% with ACHN renal; -17.1% (active) in the assay on A498 renal; 8.66% (active) with CCRF-CEM leukemia. Also, in the assay on MOLT-4 leukemia, the growth was 10.8%.

Take `COc1ccc2c(c1)c(CC(=O)[Se]CC(=O)O)c(C)n2C(=O)c1ccc(Cl)cc1`: the growth with HCT-15 colon was 93%; in the assay on HT29 colon it was 75.5%; in the assay on SNB-75 CNS it was 101%; with SNB-19 CNS, 40.7%; in the assay on U251 CNS it was 62%; with PC-3 prostate, 93.8%. In addition, the growth in the assay on SK-MEL-5 melanoma is 56.7%; in the assay on UACC-62 melanoma, 63.6%; in the assay with LOX IMVI melanoma it was 72.1%; in the assay on SK-MEL-28 melanoma, 90.3%; with SK-MEL-2 melanoma, 102%; in the assay on EKVX NSCLC, 103%. Further, the growth with SN12C renal was 58.5%; with UO-31 renal, 94.4%; with TK-10 renal, 104%; with ACHN renal, 103%; in the assay on A498 renal it was 69.3%; with CCRF-CEM leukemia, 94.6%. Also, the growth in the assay on MOLT-4 leukemia is 99.8%.

With `COc1ccccc1-n1cc(C#N)c(N)c1C(=O)c1ccc(Cl)cc1`, the growth in the assay on HCT-15 colon was 36.2%; in the assay on HT29 colon it was 52.8%; in the assay with SNB-75 CNS, 62.3%; in the assay with SNB-19 CNS, 69.4%; with U251 CNS, 91.9%; with PC-3 prostate, 58%. For the same compound, the growth was 60.1% in the assay with SK-MEL-5 melanoma; 46.3% with UACC-62 melanoma; 67.9% in the assay with LOX IMVI melanoma; 74.3% in the assay on SK-MEL-28 melanoma; 78.4% in the assay with SK-MEL-2 melanoma; 86.9% in the assay with EKVX NSCLC. Moreover, the growth in the assay with SN12C renal is 90%; in the assay on UO-31 renal, 77.4%; in the assay on TK-10 renal, 107%; with ACHN renal it was 93%; with A498 renal, 57%; in the assay on CCRF-CEM leukemia, 76.3%. Also, the growth in the assay with MOLT-4 leukemia was 64.2%.

The values are drawn from PubChem BioAssay (NCI).
